According to PubChem BioAssay AID1458 (National Center for Advancing Translational Sciences (NCATS), 2008):
The campaign covered roughly 210,000 compounds. About 5,900 (2.8%) were called active. Where a call stands in place of a potency, no number is given. Inconclusive results (about 5%) are left out. The call rests on the fitted dose curve; in most records, active means well fitted activation curve with a large enough effect; inconclusive means small, poorly fitted or top-dose-only effect; inactive means no such curve, though single readings can be large or run the other way. For the sample, actives were picked, then their nearest neighbours and some compounds at random.

assay: qHTS Assay for Enhancers of SMN2 Splice Variant Expression; details: HEK293 SMN2-luciferase splicing reporter, luminescence, 30-36 h; series mostly up to 46.1 µM; further: nearly all actives have a fitted effect of over 55% in size
Outline: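 HEK293 cells carry an SMN2 […]–luciferase reporter in which exon 7 inclusion puts luciferase in frame. Cells were plated 10-12 h before compound addition, then incubated 30-36 h at 37C. ONE-Glo luminescence was read; sodium butyrate at 4.5 mM final served as control.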
Potency means the concentration at half of the fitted maximal effect.

Row | Compound | Potency | activity change, positive = activation
1 | Cn1c(CN2CCOCC2)nc2cc(NC(=O)c3ccc(Cl)cc3)ccc21 | inactive | 
2 | CC1CCN(S(=O)(=O)c2ccc3c(c2)N(CC(=O)NCc2ccccc2Cl)C(=O)CO3)CC1 | inactive | 
3 | COc1ccc(-c2cc(-c3ccc(F)cc3)nc3c2COc2ccccc2-3)cc1 | inactive | 
4 | CCc1ccc(NC(=O)c2sc3nc4c(cc3c2N)CN(CC)CC4)cc1 | inactive | 
5 | COc1ccc(-c2nc3ccccc3o2)cc1NC(=O)c1cc([N+](=O)[O-])ccc1N1CCOCC1 | inactive | 
6 | CCN1CCN(c2ccc(NC(=O)c3cnccn3)cc2)CC1 | 11.2 µM (active) | 
7 | Cc1cccc(CC(=O)N2CC(=O)Nc3ccc(F)cc3C2c2ccccc2)c1 (stereo unspecified) | inactive | 
8 | CCOC(=O)c1sc(NC(=O)COc2ncnc3ccccc23)c(C(=O)OCC)c1C | inactive | 
9 | COc1cc(OC)c(C2C=C(C(=O)O)Nc3ncnn32)cc1OC (stereo unspecified) | inactive | 
10 | C/C(Nc1ccc2oc(=O)ccc2c1)=C1/C(=O)CC2[C@@H]1C2(C)C (stereo partly specified) | inactive | 
11 | COc1cccc2c1cc1c(=O)n(CC(=O)N3CCN(c4ccccc4)CC3)nc(C)n12 | inactive | 
12 | CCSc1nnc(NC(=O)Cc2ccccc2OC)s1 | inactive | 
13 | O=C(c1ccccc1F)N1CCC(c2nc3c(nnn3Cc3cccc(F)c3)c(=O)[nH]2)CC1 | inactive | 
14 | Cc1ccc(S(=O)(=O)N(Cc2nc(-c3ccc(Cl)cc3)no2)C2CCCCC2)cc1 | inactive | 
15 | CCOc1ccc(NC(=O)c2c(NC(=O)Cc3ccccc3)sc3c2CCCCC3)cc1 | inactive | 
16 | CCc1ccc(CN(Cc2ccco2)C(=O)c2ccccc2Cl)cc1 | inactive | 
17 | Cc1ccc(-n2cc3ccc([N+](=O)[O-])cc3n2)cc1 | 1.26 µM (active) | 
18 | Cn1nc(-c2ccccc2)c(-c2nc(-c3ccc(Cl)cc3)no2)c1Cl | inactive | 
19 | CC1=C(C(N)=O)C(c2ccc3c(c2)OCO3)n2nc(-c3cccc(C)c3)nc2N1 (stereo unspecified) | inactive | 
20 | COc1ccccc1CNC(=O)CCn1c(=O)c2ccccc2n(CC(=O)Nc2ccc(Br)cc2F)c1=O | inactive | 
21 | COc1cc(CNCCSc2nnnn2C)ccc1OCc1ccc(Cl)cc1Cl | inactive | 
22 | COc1ccc(CCNCc2c(C(=O)O)c(C)n(Cc3cccc(C)c3)c2C)cc1OC | inactive | 

Row | Compound | Potency | activity change, positive = activation
23 | O=C(Nc1cc(N2CCOCC2)ncn1)NC1(C(F)(F)F)Oc2ccc(Cl)cc2O1 (stereo unspecified) | 20 µM (active) | 
24 | Cc1sc2ncn(CC(=O)N3CCN(c4ccc(F)cc4)CC3)c(=O)c2c1S(=O)(=O)N1CCN(c2ncccn2)CC1 | inactive | 
25 | CC1=C(C(=O)OCC(C)C)C(c2ccc(OCc3ccccc3)cc2)N2C(=O)CCSC2=N1 (stereo unspecified) | inactive | 
26 | Cc1ccc(F)cc1NC(=O)CCSc1nc(-c2ccco2)cc(C(F)(F)F)n1 | inactive | 
27 | Nc1nnc(SCC(=O)Nc2ccc3nc(SCC(=O)Nc4ccccc4)sc3c2)s1 | inactive | 
28 | CCc1ccc(S(=O)(=O)c2nnn3c2nc(NCc2ccccc2OC)c2cc(Cl)ccc23)cc1 | inactive | 
29 | COc1ccc(Cn2cc(C(=O)c3ccc(C)cc3)c(=O)c3cc(OC)c(OC)cc32)cc1 | inactive | 
30 | Cc1cc(-c2n[nH]c(=S)n2/N=C/C(Br)=C/c2ccccc2)n[nH]1 | inactive | 
31 | O=C(NCc1ccco1)c1cccn2c(=O)c3c4c(sc3nc12)CCCC4 | inactive | 
32 | C/C=C(\C)C(=O)OC1C(OC(=O)C2(C)OC2C)c2cc3ccc(=O)oc3cc2OC1(C)C (stereo unspecified) | inactive | 
33 | Cc1cccc(NC(=O)Cn2c(C(F)(F)F)nc3ccccc32)c1C | inactive | 
34 | COC(=O)c1cc(NC(=O)CC2C(=O)NCCN2C(=O)c2ccc(F)cc2)cc(C(=O)OC)c1 (stereo unspecified) | 10 µM (active) | 
35 | CCOc1ccccc1NC(=O)Cn1c(=O)n(-c2cccc(C)c2)c(=O)c2c1c1cc(OC)ccc1n2C | inactive | 
36 | COc1ccccc1N1CCN(C(=O)c2cc(-c3ccc(Cl)c(Cl)c3)on2)CC1 | inactive | 
37 | COc1ccccc1CNC(=O)C(Cc1ccccc1)NS(=O)(=O)c1ccc2c(c1)oc(=O)n2C (stereo unspecified) | inactive | 
38 | COc1ccc(NS(=O)(=O)c2ccc(NC(=S)NC(=O)CC(C)C)cc2)cc1 | inactive | 
39 | COc1ccc(/C=C/c2nc(C#N)c(NCc3ccc(F)cc3)o2)cc1OC | inactive | 
40 | CCOC(=O)c1ccc(-c2ccc(C(=O)Nc3cccnc3)o2)cc1 | 6.31 µM (active) | 
41 | Fc1ccc2c(c1)C(c1cccnc1)=NNC(c1cccs1)=N2 | inactive | 
42 | O=C(CSc1nnc(-c2ccco2)n1Cc1ccccc1)NC(=O)NCc1ccco1 | inactive | 
43 | O=C(C1CC1)N1CCc2cc(Br)cc(S(=O)(=O)N3CCN(c4ccccc4F)CC3)c21 | inactive | 
44 | COc1ccc(CCNC(=O)CCCn2c(=O)c3ccccc3n(Cc3ccc(C)cc3)c2=O)cc1OC | inactive | 

Row | Compound | Potency | activity change, positive = activation
45 | CCCCSc1nnc(-c2ccc(C)cc2)o1 | 11.2 µM (active) | 
46 | c1ccc2sc(SCCSc3nc4ccccc4s3)nc2c1 |  | -8.26% [at 9.22 µM] (inactive)
47 | O=c1[nH]c(CN2CCOCC2)nc2cc(Cl)ccc12 | inactive | 
48 | Cc1ccc(-n2c3nc(=O)[nH]c(=O)c-3cc3c(Cl)cccc32)cc1 | inactive | 
49 | O=C(Cn1ncc2c3ccccc3n(Cc3ccccc3)c2c1=O)NCc1ccccn1 | inactive | 
50 | Cc1cc(-c2csc(N)n2)c(C)n1-c1ccccc1 | 12.6 µM (active) | 
51 | COc1cc(Br)cc2cc(S(=O)(=O)c3ccccc3)c(=O)oc12 | inactive | 
52 | Cc1ccc(CCNC(=O)Cn2c(-c3cccs3)cc3cc(F)ccc32)cc1 | inactive | 
53 | COc1ccccc1CNc1ncnc2ccc(-c3c(C)noc3C)cc12 | 10 µM (active) | 
54 | O=C(NCCCN1CCN(c2cccc(Cl)c2)CC1)c1nnc(Cc2ccc(F)cc2Cl)o1 | inactive | 
55 | CC(=O)C1C(c2cccc(Oc3ccccc3)c2)NC(=O)NC1(O)C(F)(F)F (stereo unspecified) | inactive | 
56 | N/C(=N\OC(=O)c1ccc([N+](=O)[O-])cc1)c1ccccn1 | 6.31 µM (active) | 
57 | C=C1O[C@@](CO)(n2cnc3c(N)ncnc32)[C@H](O)[C@@H]1O | inactive | 
58 | COc1ccc(N(CC(=O)NCCc2ccc(Cl)cc2)S(=O)(=O)c2c(C)nn(C)c2C)cc1 | inactive | 
59 | COc1ccc(/C=C/C(=O)Nc2ccc3c(c2)OCCO3)cc1OC | inactive | 
60 | O=C(NCc1ccc2c(c1)OCO2)c1ccc(Cl)s1 | inactive | 
61 | c1ccc(CSc2nnc(-c3ccco3)n2Cc2ccccc2)cc1 | 22.4 µM (active) | 
62 | COc1ccc(-c2csc(-c3cccs3)n2)cc1OC | 14.1 µM (active) | 
63 | CC(C)[C@@H]1NC(=O)[C@H](Cc2ccccc2)NC(=O)[C@@H](CC(=O)O)NC(=O)CNC(=O)[C@H](CCCNC(=N)N)NC1=O | inactive | 
64 | CC(C)Cn1c(C2CC(=O)N(c3ccccc3Cl)C2)nc2ccccc21 (stereo unspecified) | inactive | 
65 | CCCCOc1ccc(-c2nnc(-c3ccco3)o2)cc1 | 14.1 µM (active) | 
66 | CCOc1ccc(NC(=O)CC2C(=O)N(c3cccc(OC)c3)C(=O)N2C2CCCCC2)cc1 (stereo unspecified) | inactive | 
